Experimental data taken from PubChem BioAssay AID1457 (National Center for Advancing Translational Sciences (NCATS), 2008).
The whole screen tested about 210,000 compounds, of which about 730 (0.35%) were called active. About 1% were inconclusive and are not listed. Calls follow the shape of the dose curve; as a rule, active = well fitted inhibition curve with a large enough effect; inconclusive = small, poorly fitted or top-dose-only effect; inactive = no such curve, though single readings can be large or run the other way. What follows is part of a selection rich in actives, with near analogues and random picks from the rest. Where a call stands in place of a potency, no number is given.

experiment: qHTS Assay for Identifying the Cell-Membrane Permeable IMPase Inhibitors: Potentiation with Lithium; conditions: CHO-M1 cells, IP1 TR-FRET (IP-One), carbachol + lithium; series mostly up to 59.4 µM;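 also: IP1 builds up when IMPase is blocked and the TR-FRET signal falls; nearly all actives have a fitted effect of over 50% in size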
Text: NIH Chemical Genomics Center [NCGC]
NIH Molecular Libraries Probe Production centers Network [MLPCN]
Assay Submitter (PI): Wei Zheng
Lithium has been widely used for the treatment of bipolar disorder. But lithium has a narrow therapeutic index and it can cause side effects such as thirst, weight gain, tremor, polyuria and memory problems. Although the mechanism for lithium action in treatment of bipolar disorder is still not fully understood, inhibition of inositol monophosphatase (IMPase) and the subsequent depletion of the inositol pool in living cells have been implicated as the primary therapeutic benefit of lithium therapy. Therefore, a selective IMPase inhibitor with reduced side effects might be a good drug candidate to replace lithium for the treatment of bipolar disorder. Several IMPase inhibitors have been discovered previously. However, they are not suitable for therapeutic use because of their poor cell membrane penetrability or oral bioavailability; the development of new cell-permeable IMPase inhibitors is needed.
IMPase catalyzes the hydrolysis of inositol-1-phosphate (IP1) to release free inositol. Binding of an agonist to a Gq coupled GPCR results in the activation of PLC, which hydrolyzes the PIP2 to form inositol-1,4,5-trisphosphate (IP3) and diacyl glycerol (DAG). While DAG activates protein kinase C (PKC), IP3 triggers the elevation of intracellular free Ca2+. The IP3 is very rapidly inactivated by hydrolysis to IP2, IP1 and then inositol by a series of enzymes including IMPase. Free inositols are used for synthesis of PI and thus start another inositol cycle.
To identify new cell-permeable IMPase inhibitors, we developed a cell-based IMPase assay in which the cytosolic IP1 is measured by a time-resolved fluorescence resonance energy transfer (TR-FRET) assay. In this assay, an IP1 specific antibody is used to detect the labeled IP1 tracer. When the cell lysate contains the elevated IP1 due to the inhibition of IMPase, the TR-FRET between the labeled antibody and IP1 tracer is disrupted resulting in a reduction in the total signal. Since the TR-FRET is used, this cell-based assay is a homogenous assay without cell wash and medium change that is suitable for assay miniaturization and HTS. In this particular assay, a small amount of lithium is added to potentiate the response of weak activators.
NCGC Assay Protocol Summary:
A Chinese hamster ovary (CHO) cell line stably expressing the M1 receptor (CHO-M1) was obtained from ATCC and maintained in F-12 Kaighn's media (Invitrogen, Carlsbad, CA) supplemented with 10 % FBS, 100 units/ml penicillin, 100 ug/ml streptomycin and 250 ug/ml geneticin at 37C, 5% CO2 in a humidified atmosphere. Before the assay, aliquots of cells were frozen and stored at -135C. The assay was performed in 1536-well format. Data are reported for both the ratio of the two emission wavelengths, and also for the component 'donor' channel, Em2=620. […] AC50 values were determined from concentration-response data modeled with the standard Hill equation.
(1) Frozen CHO-M1 cells were thaw, washed once with fresh media and resuspended in F12K media containing 10% FBS, 100 units/ml penicillin and 100 ug/ml streptomycin. Cells were plated at 4ul/well (2000 cells) in white, tissue culture treated 1536-well plates, and then cultured at 37C, 5 % CO2 for 16 to 30 hours.
(2) Add 23 nl/well of compound in DMSO solution. The final titration for each compound was between 0.6 nM and 46 uM.
(4) Incubation at 37C, 5 % CO2 for 30 min.
(5) Add 1 ul/well of d2-conjugated IP1 (d2-IP1) and 1 ul/well of Eu+ cryptate conjugated anti-IP1 antibody (Eu+-Ab) prepared in the cell lysis buffer, both from the IP-One kit (Cisbio, MA).
(6) Incubate at room temperature for 10 minutes.
(7) Detect the assay plate (Ex = 320, Em1 =665 and Em2 620) in a ViewLux plate reader.
Potency is read from the fitted curve at half-maximal effect.

Which Potency does the source give for `CN(C)C1C(=O)C(C(N)=O)=C(O)[C@@]2(O)C(=O)C3=C(O)c4c(O)cccc4[C@@](C)(O)C3C[C@@H]12` (stereo not given in full) here?
Its Potency is 10 µM (active).

Which Potency does the source give for `CC[N+](C)(CC)CCC[n+]1c(-c2ccccc2)c2cc(N)ccc2c2ccc(N)cc21` here?
Its Potency is “inactive”.

With `COc1cc(C(c2c(O)c3ccccc3oc2=O)c2c(C)n(C)n(-c3ccccc3)c2=O)ccc1O` (stereo not given) as the compound, how does the Potency read?
Its Potency is “inactive”.

With `c1ccc(N2CC[C@@]3(CCCNC3)C2)nc1` as the compound, how does the Potency read?
Its Potency is “inactive”.

Which Potency does the source give for `CC(C)(c1ccccc1)c1ccc(O)cc1` here?
The Potency was “inactive”.

Which Potency does the source give for `Clc1ccccc1` here?
The Potency was “inactive”.

With `CN(C)[C@@H]1C(=O)C(C(N)=O)=C(O)[C@@]2(O)C(=O)C3=C(O)c4c(O)cccc4[C@@](C)(O)C3CC12` (stereo not given in full) as the compound, how does the Potency read?
The Potency was 8.91 µM (active).

Which Potency does the source give for `O=c1oc2ccccc2c(O)c1C(c1ccccc1O)c1c(O)c2ccccc2oc1=O` here?
The Potency was 10 µM (active).

For `O=C(O)C(=O)Cc1ccc2c(c1)OCO2`, which Potency is on record?
Its Potency is “inactive”.

For `CC[C@@](O)(C(=O)O)c1cc2n(c(=O)c1CO)Cc1cc3ccccc3nc1-2`, which Potency is on record?
Its Potency is “inactive”.

For `CC(=O)c1c(O)c(C)c(O)c(Cc2c(O)c3c(c(C(=O)/C=C\c4ccccc4)c2O)OC(C)(C)C=C3)c1O`, which Potency is on record?
Its Potency is “inactive”.

With `CCC(=O)CC(c1ccc([N+](=O)[O-])cc1)c1c(O)c2ccccc2oc1=O` (stereo not given) as the compound, how does the Potency read?
Its Potency is “inactive”.

For `c1ccc(Cc2nn3c(Cn4cnc5ccccc54)nnc3s2)cc1`, which Potency is on record?
The Potency was “inactive”.

Which Potency does the source give for `O=P(O)(O)C(O)c1ccc2ccccc2c1` (stereo not given) here?
Its Potency is “inactive”.

Which Potency does the source give for `O=C(CN1CCN(S(=O)(=O)c2ccc3ccccc3c2)CC1)NC(=O)NC1CCCCC1` here?
The Potency was “inactive”.
